RGS4-Gao reg: modulates binding of RGS4 to human Galphao | P09471 | Multiplexed bead flow cytometry; actives lie on both sides | 220,000 compounds, 0.33% hits | AID 1415 | binding response (% of control), % at 10 µM; in the data active means binding response below about 49% or above about 150%; inactive means in between;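 further: fluorescent Galphao activated with aluminum fluoride binding bead-coupled RGS4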
Target sequence (P09471 whole entry, looked up): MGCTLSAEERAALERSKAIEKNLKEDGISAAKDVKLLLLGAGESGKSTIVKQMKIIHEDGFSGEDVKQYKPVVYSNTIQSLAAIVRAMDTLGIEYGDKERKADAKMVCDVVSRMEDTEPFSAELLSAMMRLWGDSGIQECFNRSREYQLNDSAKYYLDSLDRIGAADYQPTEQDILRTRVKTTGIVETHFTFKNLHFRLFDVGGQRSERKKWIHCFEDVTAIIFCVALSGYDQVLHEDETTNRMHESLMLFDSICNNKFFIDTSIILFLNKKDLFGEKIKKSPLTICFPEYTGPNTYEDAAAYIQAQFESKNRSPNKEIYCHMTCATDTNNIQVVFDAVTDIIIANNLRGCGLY
Avidin bead fluor: avidin bead compound fluorescence profile | 220,000 compounds, 0.38% hits | AID 1775 | fluorescence (KMESF) at 10 µM | Avidin beads, compound fluorescence 488/530 nm, flow cytometry; stronger effect = higher value; in the data active means fluorescence above about 47
RGS8-Gao: human RGS8-Galphao interaction regulation. P09471. multiplexed bead flow cytometry, RGS8-Galphao binding; actives lie on both sides. response (percent of control binding), % at 10 µM. 220,000 compounds, 0.34% hits. AID 1423; in the data active means response below about 60% or above about 140%; inactive means in between;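 further: Galphao activated as the GDP aluminium fluoride complex binding bead-coupled RGS8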
RGS16-Gao: regulators of human RGS16-Galphao interaction. O15492+P09471. bead-based flow cytometry RGS16-Galphao binding, fluorescence; actives lie on both sides. binding response (% of control), % at 10 µM. 220,000 compounds, 0.38% hits. AID 1441;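 further: Galphao activated by GDP with aluminum fluoride before binding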
Target sequence (O15492 whole entry, looked up): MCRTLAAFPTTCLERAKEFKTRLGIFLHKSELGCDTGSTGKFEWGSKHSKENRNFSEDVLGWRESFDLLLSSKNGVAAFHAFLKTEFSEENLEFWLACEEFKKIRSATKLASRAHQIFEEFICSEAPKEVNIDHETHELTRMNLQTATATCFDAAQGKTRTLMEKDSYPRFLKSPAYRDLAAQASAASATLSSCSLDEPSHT
Target sequence (P09471 whole entry, looked up): as the sequence (P09471 whole entry, looked up) above
RGS7-Gao reg: human RGS7-Galphao interaction regulation. Multiplexed bead flow cytometry, RGS7-Galphao binding; actives lie on both sides. P09471. binding response (% of control), % at 10 µM. 220,000 compounds, 0.35% hits. AID 1439; in the data active means binding response below about 49% or above about 150%; inconclusive means no clear call, values can overlap the other calls; inactive means in between;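 further: fluorescent Galphao held in activated GDP-AlF4 state binding bead-coupled RGS7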
GSH bead fluor: compound fluoresces at 488/530 nm on GSH beads. GSH beads flow cytometry, compound fluorescence 488/530 nm; stronger effect = higher value. AID 1776. 190,000 compounds, 0.25% hits. fluorescence (KMESF) at 10 µM; in the data active means fluorescence above about 89;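 further: glutathione beads carrying GST-tagged Bcl family fusion proteins plus one bare bead set; values are compound well signal with DMSO vehicle wells as background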
RGS4-Gao HTS: modulates binding between human RGS4 and Galphao | shares compounds with RGS16-Gao | multiplexed bead flow cytometry, RGS–Galpha-o binding | RGS4–Galpha-o binding response, % at 10 µM | 1,600 compounds, 99% hits | AID 1504;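 further: fluorescently labeled Galpha-o bound to GDP with aluminium fluoride binding biotinylated RGS beads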
Avidin counter: counter-screen: compounds disrupting biotin binding to avidin beads; 1,700 tested, under 10 active; shares compounds with RGS16-Gao; streptavidin beads, fluorescein-biotin binding, flow cytometry; inhibition, % at 10 µM;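 active means inhibition above 50%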;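 further: median green fluorescence of gated singlet beads compared with DMSO control wells; 0% = DMSO wells and 100% = complete loss of bead fluorescence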
RGS8-Gao confirm: confirmation of regulators of human RGS8-Galphao interaction; AID 1836; shares compounds with RGS16-Gao; bead-based flow cytometry RGS8-Galphao binding, fluorescence; actives lie on both sides; 1,700 compounds, 3% hits; binding response (% of control), % at 10 µM; in the data active means binding response below about 72% or above about 130%; inactive means in between;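 further: Galphao activated as GDP AlF4 complex before binding bead RGS8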
RGS7-Gao confirm: confirmation of regulators of human RGS7-Galphao interaction; shares compounds with RGS16-Gao; bead-based flow cytometry RGS7-Galphao binding; actives lie on both sides; response (percent of control binding), % at 10 µM; 1,700 compounds, 7.8% hits; in the data active means response below about 75% or above about 130%; inactive means in between;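 further: fluorescent Galphao activated with GDP and aluminum fluoride binding bead-coupled RGS7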
RGS16-Gao conf: RGS16-Galphao interaction regulation, single point confirmation. shares compounds with RGS16-Gao. bead-based flow cytometry, RGS16-Galphao binding; actives lie on both sides. response (% of control binding), % at 10 µM. 1,700 compounds, 4% hits; in the data active means response below about 74% or above about 130%; inactive means in between;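 further: Galphao activated as the GDP aluminium fluoride complex binding bead-coupled RGS16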
RGS4-Gao single: RGS4-Galphao interaction regulation, single point confirmation; shares compounds with RGS16-Gao; RGS4-Galphao binding, multiplexed bead flow cytometry; actives lie on both sides; 1,700 compounds, 4% hits; AID 1840; binding response (% of control), % at 10 µM; in the data active means binding response below about 74% or above about 130%; inactive means in between
RGS19-Gao single: confirmation of regulators of human RGS19-Galphao interaction; shares compounds with RGS16-Gao; bead-based flow cytometry RGS19-Galphao binding; actives lie on both sides; response (percent of control binding), % at 10 µM; 1,700 compounds, 5% hits; AID 1841; in the data active means response below about 50% or above about 160%; inactive means in between;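 further: 100% = no compound control and 0% = blank background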
The depositor's hits bear a star; ? = inconclusive; . = no result given; [ ] = dose if it differs, or a comment. Rows were chosen to be rich in hits. Some 1.2% of all compounds tested hit in one or more screens of this group. Unless noted, how the calls were made is not given here.

SMILES | RGS4-Gao reg | Avidin bead fluor | RGS8-Gao | RGS16-Gao | RGS7-Gao reg | GSH bead fluor | RGS4-Gao HTS | Avidin counter | RGS8-Gao confirm | RGS7-Gao confirm | RGS16-Gao conf | RGS4-Gao single | RGS19-Gao single
CCCC(=O)NCCCCNC(=O)CCC | 99.6 | 9 | 96.2 | 73.9 | 98.7 | 36 | . | . | . | . | . | . | .
C=CCn1c(COc2ccccc2)nnc1SCC(=O)Nc1ccc(S(N)(=O)=O)cc1 | 102.8 | 14 | 103.3 | 108.1 | 100.3 | 33 | . | . | . | . | . | . | .
COc1ccc(C2C(C#N)=C(N)Oc3c2sc2nc(C)cc(C)c32)cc1 (stereo not given) | 121.0 | 89* | 103.2 | 187.1*[activator] | 117.3 | 6 | 121.0* | -0.9 | 101.2 | 101.0 | 99.5 | 102.1 | 104.3
Cc1nn(-c2ccccc2)c(C)c1NC(=O)c1cccs1 | 82.2 | 9 | 80.2 | -7.9* | 88.1 | 10 | 82.2* | 0.1 | 101.1 | 103.0 | 100.0 | 102.7 | 100.7
O=C(NCc1ccco1)c1ccc2snnc2c1 | 114.1 | 187* | 99.6 | 102.4 | 187.6*[activator] | 30 | 114.1* | -1.8 | 102.3 | 106.9 | 101.2 | 99.5 | 93.0
CCOCCNC(=O)c1ccccc1C(=O)NCCOCC | 109.9 | 16 | 102.2 | 123.2 | 99.5 | 9 | . | . | . | . | . | . | .
O=C(CCCc1cccs1)Nc1nccs1 | 103.1 | 20 | 105.2 | 101.8 | 107.8 | 26 | . | . | . | . | . | . | .
CC1=C(C(=O)NCc2ccccc2)C(c2cccs2)n2ncnc2N1 (stereo not given) | 69.4 | 3 | 79.1 | -63.1* | 80.7 | 4 | 69.4* | 0.6 | 98.4 | 99.8 | 101.1 | 100.1 | 102.0
Cc1onc(-c2ccccc2)c1C(=O)OCC(=O)Nc1ccc2c(c1)OCO2 | 111.0 | 18 | 102.1 | 109.1 | 99.5 | 8 | . | . | . | . | . | . | .
Cc1ccc(Sc2c(O)c3ccccc3n(C)c2=O)cc1 | 98.6 | 1 | 67.5 | 14.2* | 91.0 | 12 | 98.6* | 0.5 | 103.3 | 106.9 | 104.6 | 109.0 | 96.5
Nc1cc(N)nc(SCC(=O)N2CCN(S(=O)(=O)c3ccccc3)CC2)n1 | 99.2 | 13 | 100.5 | 99.2 | ? | . | . | . | . | . | . | . | .
CCCOc1cc(C)c(S(=O)(=O)NC2CC(C)(C)NC(C)(C)C2)cc1C | 99.4 | 7 | 99.9 | 95.9 | 101.9 | 8 | . | . | . | . | . | . | .
O=C(/C(C=Nc1cccc(C(F)(F)F)c1)=C(/O)c1ccco1)C(F)(F)F | 86.6 | 6 | 64.5 | 2.5* | 81.3 | 6 | 86.6* | 2.1 | 104.8 | 111.7 | 110.9 | 108.9 | 108.1
CCCCCCCn1c2c(c(=N)c3ccccc31)CCC2 | 104.4 | 17 | 103.1 | 102.4 | 103.5 | 13 | . | . | . | . | . | . | .
COc1ccc(C2=NC(=O)/C(=C\c3cc(OC)c(OC)c(OC)c3)O2)cc1 | 88.4 | 14 | 94.3 | 89.0 | 87.5 | 10 | . | . | . | . | . | . | .
Cn1c(C(=O)NCc2ccccc2)cc2oc3ccccc3c21 | 109.7 | 12 | 114.5 | . | 115.5 | 27 | . | 1.7 | 99.7 | 96.9 | 98.7 | 100.5 | 98.9
CCC(C)NC(=O)CN(c1cc(Cl)cc(Cl)c1)S(C)(=O)=O (stereo not given) | 101.2 | 11 | 102.4 | 101.9 | 101.2 | 9 | . | . | . | . | . | . | .
COc1ccc(Nc2nnc(SC(C(=O)Nc3cc(C)ccc3C)c3ccccc3)s2)cc1 (stereo not given) | 101.5 | 12 | 103.7 | 101.6 | 104.2 | 16 | . | . | . | . | . | . | .
CCO[C@@H]1OC(C(=O)N2CCN(Cc3ccc4c(c3)OCO4)CC2)=C[C@H](c2csc3ccccc23)[C@H]1CCCO | 103.6 | 7 | 101.2 | 101.3 | 100.4 | 17 | . | . | . | . | . | . | .
O=C(O)c1ccc(/C=N/N2CCN(Cc3ccc(Cl)cc3)CC2)cc1 | 116.5 | 14 | 148.2*[activator] | 262.3 | 125.4 | 12 | 116.5* | -1.6 | 97.5 | 82.5 | 92.6 | 91.4 | 82.8
CCN1C(=O)[C@@H]2C(C(=O)c3cnccn3)=NN[C@@H]2C1=O | 103.8 | 7 | 103.6 | 101.8 | ? | . | . | . | . | . | . | . | .
COc1ccccc1/C=C\C=N\n1c(-c2ccc(Cl)cc2)n[nH]c1=S | 88.2 | 2 | 57.6* | 7.8* | 93.0 | 13 | 88.2* | -1.7 | 92.2 | 75.1* | 81.6 | 82.0 | 50.7
CCN(CC)S(=O)(=O)c1ccc(C)c(NC(=S)N2CCN(Cc3ccc4c(c3)OCO4)CC2)c1 | 109.1 | 12 | 102.7 | 108.2 | 107.3 | 14 | . | . | . | . | . | . | .
CCNCc1nc2cc(Cl)ccc2c(=O)[nH]1 | 84.7 | 6 | 87.1 | 75.0 | 93.5 | 15 | . | . | . | . | . | . | .
COc1ccccc1C(=O)N1CCNC(=O)C1CC(=O)Nc1cccc(C)c1 (stereo not given) | 103.2 | 143* | 100.8 | 115.1 | 239.6*[activator] | 10 | 103.2* | -3.3 | 100.3 | 99.6 | 99.7 | 100.6 | 100.7
O=C(CC1C(=O)NCCN1Cc1ccc(-c2ccccc2)cc1)NCCCn1ccnc1 (stereo not given) | 105.9 | 5 | 103.4 | 102.8 | ? | . | . | . | . | . | . | . | .
CC1CCc2nc(NC(=O)CCSc3ccccc3)sc2C1 (stereo not given) | 78.7 | 5 | 69.9 | 20.3* | 78.8 | 20 | 78.7* | 2.3 | 101.7 | 102.0 | 102.4 | 102.2 | 107.6
Cc1ccc(S(=O)(=O)NC(C)(C)CSc2ccccn2)cc1 | 87.2 | 1 | 64.0 | 13.3* | 91.7 | 9 | 87.2* | -1.5 | 101.4 | 102.7 | 101.5 | 102.3 | 111.9
Cc1cc(NC(=O)CN2C(=O)NC(C)(c3ccc(Cl)cc3)C2=O)no1 (stereo not given) | 95.0 | 10 | 94.1 | 93.0 | 89.4 | 13 | . | . | . | . | . | . | .
O=C1NC(c2ccccc2)=C(c2ccccc2)C1=O | 116.4 | 7 | 140.2*[activator] | 252.1 | 109.0 | 9 | 116.4* | 2.2 | 105.0 | 110.5 | 109.6 | 110.2 | 96.3

Bioassay records as filed in PubChem.
